In the antibiotic and cytotoxicity screens of Wong et al. (2023):
In all, about 39,000 compounds went through this assay and about 3,300 (8.5%) were called active. The sample holds actives, similar compounds and a random draw of the others, so the mix is not that of the screen.

tested on: HepG2; experiment: cytotoxicity call (relative viability < 0.9); details: 10 µM

| Compound | cytotoxicity call |
| --- | --- |
| CNC(=O)C[C@@H]1CC[C@H]2[C@@H](COc3ccc(NC(=O)c4ccc(C(F)(F)F)cc4)cc3C(=O)N2C)O1 | inactive |
| C=CC[C@@H](CC(=O)N(CCO)Cc1ccccc1)C(=O)N[C@@H](COC(=O)[C@@H](CC=C)CC(=O)OC(C)(C)C)Cc1c[nH]c2ccccc12 | inactive |
| O=C(OC(C(F)(F)F)C(F)(F)F)N1CCN(Cc2ccc(C(F)(F)F)cc2N2CCCC2)CC1 | inactive |
| C[C@H]1CN([C@@H](C)CO)C(=O)c2cc(C#CCN(C)C)cnc2O[C@@H]1CN(C)S(=O)(=O)c1cn(C)cn1 | inactive |
| Cc1ccc(S(=O)(=O)Nc2ccc3c(c2)C(=O)N([C@H](C)CO)C[C@H](C)[C@@H](CN(C)C(=O)Nc2ccc4c(c2)OCO4)OCCCC[C@@H](C)O3)cc1 | inactive |
| COc1cccc(NC(=O)N(C)C[C@@H]2Oc3cc(C#Cc4ccncc4)ccc3S(=O)(=O)N([C@H](C)CO)C[C@@H]2C)c1 | active |
| O=C(O[C@H]1[C@H](O)[C@@H](CO)O[C@H](c2c(O)cc(O)c(C(=O)c3ccc(O)cc3)c2O)[C@H]1OC(=O)c1cc(O)c(O)c(O)c1)c1cc(O)c(O)c(O)c1 | active |
| Cc1ccc(S(=O)(=O)Nc2ccc3c(c2)CC(=O)N([C@@H](C)CO)C[C@H](C)[C@@H](CN(C)Cc2ccc(Cl)c(Cl)c2)O3)cc1 | inactive |
| COCCOC(=O)N1C(=O)[C@@]2(c3cc(C#CC4=CCCCC4)ccc31)[C@H](c1ccccc1OCCO)N1[C@H](c3ccccc3)[C@H](c3ccccc3)OC(=O)[C@H]1[C@@H]2C(=O)N1CCc2cc(OC)c(OC)cc2C1 | inactive |
| C[C@H]1CN([C@@H](C)CO)C(=O)c2cc(-c3cncnc3)cnc2O[C@H]1CN(C)C(=O)CN1CCOCC1 | inactive |
| C[C@@H]1CCCCO[C@H](CN(C)C(=O)Cc2ccccc2)[C@@H](C)CN([C@H](C)CO)C(=O)c2cc(NC(=O)Cc3ccccc3)ccc2O1 | inactive |
| C[C@@H]1CN([C@H](C)CO)C(=O)Cc2cc(NC(=O)C3CCCCC3)ccc2O[C@@H]1CN(C)C(=O)Nc1ccc(C(F)(F)F)cc1 | inactive |
| Cc1ccc(S[C@]2(C(=O)NC3CC3)CC(=O)N(C3CCCCC3)[C@@H]2c2ccc(CO)cc2I)cc1 | inactive |
| C[C@@H]1CN([C@@H](C)CO)C(=O)c2cccc(NC(=O)Nc3ccc(F)cc3)c2O[C@@H]1CN(C)Cc1ccc(Oc2ccccc2)cc1 | inactive |
| COc1ccc([Si](C)(C)[C@@H]2[C@@H](CCn3cc([C@H](O)c4ccccc4)nn3)O[C@]3(C(=O)N(c4ccccc4)c4ccccc43)[C@H]2C)cc1 | inactive |
| Cc1noc(C)c1NC(=O)N(C)C[C@H]1OCCCC[C@@H](C)Oc2ccc(NC(=O)Nc3cccc4ccccc34)cc2C(=O)N([C@H](C)CO)C[C@@H]1C | inactive |
| C[C@@H]1CN([C@@H](C)CO)C(=O)c2cc(NC(=O)NC3CCCCC3)ccc2O[C@@H](C)CCCCO[C@@H]1CN(C)C(=O)Nc1ccccc1 | inactive |
| OC1(c2ccc(Cl)c(C(F)(F)F)c2)CCN(CCCC(c2ccc(F)cc2)c2ccc(F)cc2)CC1 [listing 1 of 2 here] | active |
| C[C@@H]1CCCCO[C@@H](CN(C)Cc2ccc(C(F)(F)F)cc2)[C@H](C)CN([C@H](C)CO)C(=O)c2cc(NC(=O)NC3CCCCC3)ccc2O1 | active |
| Cc1noc(C)c1S(=O)(=O)Nc1ccc2c(c1)C(=O)N([C@H](C)CO)C[C@@H](C)[C@@H](CN(C)S(=O)(=O)c1c(C)noc1C)O2 | inactive |
| COc1ccc(NC(=O)O[C@H]2[C@H](OC(=O)Nc3ccccc3-c3ccccc3)[C@@H](OC(=O)Nc3ccccc3-c3ccccc3)[C@@H](OC)O[C@@H]2COC(=O)NCCCCCC(=O)NO)cc1 | inactive |
| COc1ccc(S(=O)(=O)Nc2ccc3c(c2)C(=O)N([C@H](C)CO)C[C@@H](C)[C@H](CN(C)Cc2ccccc2)OCCCC[C@@H](C)O3)cc1 | inactive |
| C[C@H]1CCCCO[C@H](CN(C)C(=O)Nc2ccc3c(c2)OCO3)[C@@H](C)CN([C@@H](C)CO)C(=O)c2cc(NS(=O)(=O)c3cccs3)ccc2O1 | inactive |
| CO[C@@H]1[C@H](O)[C@@H](CO)O[C@H]1n1cc(C)c(N)nc1=O | inactive |

| Compound | cytotoxicity call |
| --- | --- |
| C[C@@H]1CN([C@H](C)CO)C(=O)c2cc(NC(=O)Nc3ccccc3)ccc2O[C@@H](C)CCCCO[C@@H]1CN(C)C(=O)NC1CCCCC1 | inactive |
| C[C@H]1CN([C@@H](C)CO)C(=O)Cc2cc(NC(=O)Cc3ccccc3)ccc2O[C@H]1CN(C)Cc1ccc(Cl)c(Cl)c1 | active |
| O=C(N[C@H]1CC[C@H](CCNS(=O)(=O)c2ccccc2)O[C@@H]1CO)c1cnccn1 | inactive |
| C[C@@H]1CN([C@H](C)CO)C(=O)c2cc(NC(=O)NC3CCCCC3)ccc2O[C@@H](C)CCCCO[C@H]1CN(C)S(=O)(=O)c1ccc(F)cc1 | inactive |
| C[C@H](CO)N1C[C@H](C)[C@H](CN(C)S(=O)(=O)c2ccccc2)Oc2ncc(C#Cc3cccc(F)c3)cc2C1=O | inactive |
| Cc1cc(F)ccc1S(=O)(=O)N1[C@@H]2CC[C@@H](C2)[C@H]1c1nc2cccc(OCc3ccc(F)cc3)c2[nH]1 | inactive |
| CC(C)(C)[S@@](=O)N1Cc2cc(C(=O)N3CCc4ccccc4C3)nc(-c3cccc(-c4cncnc4)c3)c2[C@H]1CCO | inactive |
| CC(C)NC(=O)N(C)C[C@@H]1OCCCC[C@@H](C)Oc2ccc(NC(=O)Nc3ccccc3)cc2C(=O)N([C@@H](C)CO)C[C@H]1C | inactive |
| C[C@H](CO)N1C[C@H](C)[C@H](CN(C)C(=O)Nc2ccc(C(F)(F)F)cc2)OCCCC[C@H](C)Oc2ccc(NS(=O)(=O)c3cccs3)cc2C1=O | active |
| O=C(O)CCn1ccnc1 | inactive |
| Clc1ccc(C(Cn2ccnc2)OCc2ccsc2Cl)c(Cl)c1 (configuration not stated) | inactive |
| C[C@H](CO)N1C[C@H](C)[C@@H](CN(C)C(=O)Nc2ccc(C(F)(F)F)cc2)OCCCC[C@H](C)Oc2ccc(N(C)C)cc2C1=O | inactive |
| C[C@H](CO)N1C[C@H](C)[C@H](CN(C)S(=O)(=O)c2ccc(Cl)cc2)Oc2ccc(NS(C)(=O)=O)cc2CC1=O | inactive |
| CCC(=O)Nc1ccc2c(c1)OC[C@@H](C)N(S(=O)(=O)c1cn(C)cn1)C[C@@H](C)[C@H](OC)CN(C)C2=O | inactive |
| C[C@H](CO)N1C[C@H](C)[C@@H](CN(C)Cc2ccc(-c3ccccc3)cc2)Oc2c(NC(=O)c3ccncc3)cccc2C1=O | active |
| CC(/C=C/C(=O)NO)=C\c1ccccc1OCc1cn(CCNC(=O)[C@@H](NS(=O)(=O)c2ccc(C)cc2)C(C)C)nn1 | inactive |
| CCS(=O)(=O)N1CC[C@]2(CC1)CN([C@H](CO)c1c2c2ccc(cc2n1C)OC)C(=O)Nc1c(noc1C)C | inactive |
| C[C@@H]1CN([C@H](C)CO)C(=O)Cc2cc(NS(=O)(=O)c3ccccc3)ccc2O[C@H]1CN(C)S(=O)(=O)c1cn(C)cn1 | active |
| COc1ccc(NC(=O)N(C)C[C@@H]2Oc3ccc(NC(=O)CCCCCC(=O)Nc4ccccc4N)cc3C(=O)N([C@H](C)CO)C[C@@H]2C)cc1 | active |
| CN1CCN(C(=O)C[C@@H]2C=C[C@@H](NC(=O)Cc3ccccn3)[C@H](CO)O2)CC1 | inactive |
| COc1cccc(-c2ccc3c(c2)O[C@H](CN(C)Cc2cncnc2)[C@@H](C)CN([C@@H](C)CO)S3(=O)=O)c1 | inactive |
| COc1ccc(S(=O)(=O)N(C)C[C@H]2OCCCC[C@H](C)Oc3ccc(NC(=O)C4CCCCC4)cc3C(=O)N([C@H](C)CO)C[C@@H]2C)cc1 | active |
| COc1ccc(-c2c(C)oc3ccc(Cl)cc23)cc1 | active |
| Cc1cc(=O)oc2cc(O)c(O)cc12 | inactive |

| Compound | cytotoxicity call |
| --- | --- |
| C[C@H](CO)N1C[C@H](C)[C@@H](CN(C)Cc2ccc(Oc3ccccc3)cc2)Oc2c(NC(=O)Nc3ccccc3)cccc2C1=O | inactive |
| COc1ccc(CN(C)C[C@@H]2Oc3c(NC(=O)c4ccc(-c5nccs5)cc4)cccc3C(=O)N([C@@H](C)CO)C[C@H]2C)cc1 | active |
| Cc1noc(C)c1S(=O)(=O)Nc1ccc2c(c1)C(=O)N([C@H](C)CO)C[C@@H](C)[C@H](CN(C)Cc1ccccc1)OCCCC[C@H](C)O2 | inactive |
| C[C@H](CO)N1C[C@H](C)[C@@H](CN(C)Cc2ccc(-c3ccccc3)cc2)Oc2c(NS(=O)(=O)c3cccs3)cccc2C1=O | inactive |
| CC(C)(C)C(=O)C[C@@H](Nc1ccccc1)c1ccc(Cl)cc1 | inactive |
| COCC(=O)N1CC[C@@H]2N(S(C)(=O)=O)CC[C@@]2(C(=O)N2CCOCC2)CC1 | inactive |
| O=C(Nc1cccc([N+](=O)[O-])c1)C(=O)NC1CC1 | inactive |
| COCC(=O)N1C[C@H](C)[C@H](OC)CN(C)C(=O)c2cc(NC(=O)c3ccc(F)cc3)ccc2OC[C@@H]1C | inactive |
| Cc1ccc(S(=O)(=O)Oc2ccc(/N=N/c3ccc(-c4ccc(/N=N/c5c(O)ccc6cc(S(=O)(=O)O)cc(S(=O)(=O)O)c56)c(C)c4)cc3C)cc2)cc1 | inactive |
| C[C@H](CO)N1C[C@H](C)[C@H](CN(C)Cc2cccc(C(F)(F)F)c2)Oc2ncc(/C=C/c3ccccc3)cc2C1=O | active |
| CCCN(C)C[C@H]1Oc2cc(C#Cc3cccc(OC)c3)ccc2S(=O)(=O)N([C@@H](C)CO)C[C@H]1C | inactive |
| C[C@@H]1CN([C@H](C)CO)C(=O)c2cccc(NC(=O)Nc3ccc(C(F)(F)F)cc3)c2O[C@H]1CN(C)Cc1ccc(Cl)c(Cl)c1 | inactive |
| CCOC(=O)C1=C(COCCN)NC(C)=C(C(=O)OC)C1c1ccccc1Cl.O=S(=O)(O)c1ccccc1 (configuration not stated) | active |
| COc1ccc(NC(=O)N2C[C@@H](O)COC[C@H]3O[C@H](CC(=O)NC4Cc5ccccc5C4)CC[C@@H]32)cc1 | inactive |
| C[C@@H]1CN([C@H](C)CO)C(=O)c2cc(NS(=O)(=O)c3ccccc3)ccc2O[C@@H](C)CCCCO[C@@H]1CN(C)C(=O)C1CCCCC1 | inactive |
| C[C@H](CO)N1C[C@H](C)[C@H](CN(C)C(=O)Nc2ccccc2)Oc2ccc(NS(C)(=O)=O)cc2CC1=O | inactive |
| CCC/C=C1\OC(=O)c2ccccc21 | inactive |
| C[C@@H]1[C@@H]([Si](C)(C)F)[C@H](CC(=O)N(CCO)Cc2ccccc2)O[C@@]12C(=O)N(c1ccccc1)c1ccccc12 | active |
| C[C@@H]1CN([C@H](C)CO)S(=O)(=O)c2ccc(C#C[C@@H](C)O)cc2O[C@@H]1CN(C)C(=O)C1CCCCC1 | inactive |
| CN1CCN(C(=O)C[C@H]2CC[C@H]3[C@@H](COC[C@@H](O)CN3C(=O)C3CC3)O2)CC1 | inactive |
| C[C@@H]1CN([C@H](C)CO)C(=O)c2cccc(NC(=O)c3ccno3)c2O[C@H]1CN(C)S(=O)(=O)c1cccs1 | inactive |
| OC1(c2ccc(Cl)c(C(F)(F)F)c2)CCN(CCCC(c2ccc(F)cc2)c2ccc(F)cc2)CC1 [listing 2 of 2 here] | active |
| C[C@H]1CN([C@@H](C)CO)C(=O)Cc2cc(NC(=O)CCC(F)(F)F)ccc2O[C@@H]1CN(C)Cc1ccc(-c2ccccc2)cc1 | active |
| CCCNC(=O)Nc1ccc2c(c1)OC[C@H](C)N(C(=O)C1CCOCC1)C[C@@H](C)[C@@H](OC)CN(C)C2=O | inactive |
